The source of these data is PubChem BioAssay AID2685 (National Center for Advancing Translational Sciences (NCATS), 2010).

Screen size: about 320,000 compounds; about 2,100 (0.66%) were called active. Roughly 53% stayed inconclusive and do not appear here. Calls come from the whole dose curve; as a rule, active = well fitted inhibition curve with a large enough effect in the signal ratio, with a control signal flat (not every such curve was filed as active); inconclusive = small, poorly fitted or top-dose-only effect, or effect the other way, or a change in a side signal; inactive = flat fitted curve, though single readings scatter; the % refers to the signal ratio. Shown is part of a subset that was picked to be rich in actives.
Potency is the fitted concentration of half-maximal effect.

The nature of this assay: qHTS Assay for Lipid Storage Modulators in Drosophila S3 Cells.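 For cell number change: cells counted by Cell Tracker Red CMTPX staining in the red channel.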 For lipid storage change, negative = inhibition: % is set by controls: 0 for no effect and ±100 for the full control effect. Particulars: BODIPY lipid droplet fluorescence, 18-24 h, cells fed with added oleic acid; cell number change: measured here: cell count max response; series mostly up to 46.1 µM; lipid storage change, negative = inhibition: at the top concentration. In a few lines:
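Laser-scanning cytometry quantifies lipid droplet accumulation (500–530 nm total intensity; droplet/cell object ratio) in oleic acid-fed (400 uM added) Drosophila S3 cells treated with a concentration series. 20 uM Triacsin C defined 100% inhibition.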
In general terms: Quantitative high-throughput screening tests each substance at several concentrations.
Take `N#C/C(=C\c1ccc(Oc2ccc(C(F)(F)F)cc2[N+](=O)[O-])cc1)c1nc2ccccc2[nH]1`: the “lipid storage change, negative = inhibition” value is -16.1% (inactive) and the cell number change was found to be -10.6%. For `CC(C)(C)C(=O)COC(=O)c1ccc(O)cc1`, the “lipid storage change, negative = inhibition” value was 8.5% (inactive) and the cell number change was 15.5%. Regarding `Cc1ccc(C(CNS(=O)(=O)c2ccccc2)N2CCN(C)CC2)cc1` (stereo not given), the outcome is “inactive [at 0.0737 µM]”. Regarding `O=C(COC(=O)CNS(=O)(=O)c1cccc(Br)c1)NC(=O)Nc1ccc2c(c1)OCCO2`, the “lipid storage change, negative = inhibition” value is 8.82% (inactive). Consider `CC(=O)N1CCc2cc(Br)cc(S(=O)(=O)NCCCN3CCC(C)CC3)c21`, for which the “lipid storage change, negative = inhibition” value is -1.66% (inactive) and the cell number change is 6.06%. Consider `O=S(=O)(c1ccc(Oc2ccc(Br)cc2)cc1)N1CCOCC1`, for which the Potency was 13 µM (active) and the cell number change was -10%. In the case of `Cc1ccc(N2CCN(S(=O)(=O)c3ccc4c(c3)n(C)c(=O)c(=O)n4C)CC2C)cc1` (stereo not given), the “lipid storage change, negative = inhibition” value is -1.8% (inactive) and the cell number change turned out to be 9.1%. Consider `CCOC(=O)N1CCN(CC(O)COc2ccccc2C(C)C)CC1` (stereo not given), for which the “lipid storage change, negative = inhibition” value was -5.66% (inactive) and the cell number change was determined as -2.25%. For `COc1ccccc1OCCNc1cc(N2CCCCC2)ccc1[N+](=O)[O-]`, in that order: 7.35% (inactive) and 20.1%.

Turning to `Cc1ccc(S(=O)(=O)N2CCC(C(=O)NCCc3ccccc3)CC2)cc1`, the Potency is 23.1 µM (active) and the cell number change amounted to -12.9%. As for `Cc1ccc(S(=O)(=O)N2CCN(S(=O)(=O)c3ccc(C)cc3)C3OCCOC32)cc1` (stereo not given), the “lipid storage change, negative = inhibition” value is 10.1% (inactive) and the cell number change was -0.0898%. Consider `COc1ccc(C2=NS(=O)(=O)N(C)C(C(=O)Nc3cc(C)ccc3O)=C2)cc1OC`, for which the “lipid storage change, negative = inhibition” value is 4.1% (inactive) and the cell number change is 4.03%. On to `COc1ccc(-n2c(=S)[nH]c3cc(C(=O)Nc4ccc(OC)c(OC)c4)ccc3c2=O)cc1`, for which the “lipid storage change, negative = inhibition” value was -2.43% (inactive) and the cell number change was 1.06%. Regarding `CCc1ccc(-n2cnc3cc(C(=O)NCC(OC)OC)ccc32)cc1`, the “lipid storage change, negative = inhibition” value is 1% (inactive) and the cell number change is 2.84%. Consider `COCCn1nnnc1SCC(=O)c1ccccc1`, for which the Potency is 20.6 µM (active) and the cell number change is 2.95%. For the compound `O=C(c1ccccn1)N(CC1CCCO1)C1(C(=O)NC2CCCCC2)CCCCC1` (stereo not given), the “lipid storage change, negative = inhibition” value was 8.55% (inactive) and the cell number change is -0.121%. For `Cc1cc(/C=C2\SC(=S)N(Cc3ccco3)C2=O)c(C)n1-c1ccccc1`, in that order: 24.5% (inactive) and -3.86%. For the compound `CCN(CC)CCCn1c(=S)[nH]c2cc(C(=O)OC)ccc2c1=O`, the Potency was 3.66 µM (active) and the cell number change is 12.4%. Take `CN1CCN(NC(=O)c2cc(-c3ccccn3)nc3ccccc23)CC1`: the compound was called inactive and the cell number change was 28.4%. As for `CC1CCCCN1S(=O)(=O)c1ccc2c(c1)CCN2C(=O)CCC(=O)O` (stereo not given), the “lipid storage change, negative = inhibition” value was -8.2% (inactive) and the cell number change stood at 10%. With `Cc1n[nH]c(C)c1S(=O)(=O)N1CCc2ccccc21`, the “lipid storage change, negative = inhibition” value was 11.4% (inactive) and the cell number change was -2.98%. For `Cc1c(C(=O)O)sc2nc(/C=C/c3cccc(O)c3)[nH]c(=O)c12`, in that order: 0.183% (inactive) and 5.19%. For `C(=N\N1CCN(Cc2ccccc2)CC1)/c1cccnc1`, in that order: 10.3% (inactive) and 3.04%. For `C[C@H](NC(=O)Nc1cccc(C(F)(F)F)c1)C(=O)O`, the “lipid storage change, negative = inhibition” value is 3.6% (inactive) and the cell number change is 14.7%. In the case of `O=C(CCOc1ccccc1)Nc1ccnn1C1CCN(C(=O)CCC(F)(F)F)CC1`, the result was inactive. With `CC1Sc2ccc(S(=O)(=O)NCCc3ccc(Cl)cc3)cc2NC1=O` (stereo not given), the result was inactive. `O=C(COC(=O)c1ccccc1O)Nc1cccc(S(=O)(=O)N2CCCC2)c1`: the Potency was 2.91 µM (active) and the cell number change was -0.622%. Consider `COc1cc(NS(=O)(=O)c2ccc(N/C=C\C(=O)c3ccc(F)cc3)cc2)nc(OC)n1`, for which the “lipid storage change, negative = inhibition” value was 10.9% (inactive) and the cell number change was 2.61%. Take `Fc1ccc(F)c(CN2CCN(c3ncccn3)CC2)c1`: the “lipid storage change, negative = inhibition” value is 16.3% (inactive) and the cell number change came out at -0.405%. In the case of `CCOC(=O)Cn1nnc(-c2ccc(OCC(C)C)cc2)n1`, the “lipid storage change, negative = inhibition” value was -1.83% (inactive) and the cell number change is -1.1%. For `COC(=O)CNC(c1ccccc1)c1cc(Br)ccc1NC(C)=O` (stereo not given), in that order: 10.9% (inactive) and 6.76%.

Turning to `O=c1ncn(-c2ccccc2C(F)(F)F)c2ncccc12`, the “lipid storage change, negative = inhibition” value is 14.1% (inactive) and the cell number change was -1.22%. For `CCOC(=O)[C@H]1[C@H]2COc3ccc(Cl)cc3[C@@H]2N2C(=O)c3ccccc3NC(=O)[C@@]12C`, in that order: 15.3% (inactive) and -17%. For the compound `COCC(=O)N1CCC(Oc2ccc(C(=O)NCc3cc(C)n(C)n3)cc2)CC1`, the Potency is 16.4 µM (active) and the cell number change is -3.12%. With `Cc1c(NC(=O)CSc2ccccc2C(=O)Nc2cccnc2)c(=O)n(-c2ccccc2)n1C`, the “lipid storage change, negative = inhibition” value was 0.352% (inactive) and the cell number change was found to be 13.8%. For `Cc1cc(NC(=O)CSc2nnc(-c3ccco3)n2C)no1`, in that order: 5.6% (inactive) and 17.5%. As to `c1ccc(CCCN2CCOCC2)cc1`, the “lipid storage change, negative = inhibition” value is 15.4% (inactive) and the cell number change was 11.8%.

On to `CCCCN(C(=O)C1CC(=O)N(c2ccc(C)cc2)C1)c1c(N)n(CCC)c(=O)[nH]c1=O` (stereo not given), for which the Potency was 20.6 µM (active) and the cell number change was -1.39%.

Turning to `COc1cccc(C(=O)COC(=O)C(C)N2C(=O)c3ccccc3C2=O)c1` (stereo not given), the “lipid storage change, negative = inhibition” value is 2.36% (inactive) and the cell number change turned out to be 8.05%. Take `CCC(=O)Nc1ccc2c(c1)ncn2-c1ccc(C)cc1`: the “lipid storage change, negative = inhibition” value was -1.57% (inactive) and the cell number change came to 19.8%. Take `CC(=O)c1ccc(N2CCN(S(=O)(=O)c3ccc(-c4cc(C)no4)s3)CC2)cc1`: the call was inactive. With `OCCCNc1cc(-c2ccnc(Nc3cccc(Cl)c3)n2)ccn1`, the Potency is 6.51 µM (active) and the cell number change is -20.1%. In the case of `COc1ccc(NC(=O)CN(C)C(=O)c2ccc(COc3ccccc3)cc2)cc1`, the “lipid storage change, negative = inhibition” value is 16.5% (inactive) and the cell number change was -6.23%. For `O=C(CSC1=NS(=O)(=O)c2cc(Cl)ccc2N1)Nc1ccccc1F`, in that order: 1.27% (inactive) and 0.0379%.

`COc1cc(NC(=S)NCc2ccco2)cc(OC)c1OC`: the “lipid storage change, negative = inhibition” value is 7.9% (inactive) and the cell number change came to -1.1%. For `Cc1cc(O)c(C(C)C)cc1NC1=NS(=O)(=O)c2ccccc21`, in that order: -22.4% (inactive) and -1.35%. With `Cc1ccc(S(=O)(=O)Oc2ccc(/C=C3/C(=N)N4C(=NC3=O)SN=C4S(C)(=O)=O)cc2)cc1`, the call was inactive and the cell number change worked out at -5.51%. On to `CN1CCN(c2nc3ccccn3c(=O)c2C=O)CC1`, for which the result was inactive and the cell number change is 25%. For the compound `CCOC(=O)[C@H]1[C@H]2COc3cc(OC)ccc3[C@@H]2N2C(=O)c3cc(OC)ccc3NC(=O)[C@@]12C`, the “lipid storage change, negative = inhibition” value is 12% (inactive) and the cell number change was found to be -12.2%. With `CCCNS(=O)(=O)c1cccc(C(=O)OCc2cc(=O)oc3cc(OC)ccc23)c1`, the Potency was 0.326 µM (active) and the cell number change is 20.2%.
